Records with an inconclusive call do not appear. Calls of active or inactive are those of the source. Unless noted, the call rests on the fitted dose curve; in most records, active means well fitted curve in the direction sought with a large enough effect in the repeat runs; inconclusive means weak or mixed curves; inactive means no such curve, though single readings can be large; an effect the other way counts as inactive or inconclusive.

For nine compounds, Potency and outcome results are on record in PubChem BioAssay (Tox21).

Test [1] is described as follows: qHTS assay to identify small molecule agonists of the peroxisome proliferator-activated receptor delta (PPARd) signaling pathway - cell viability counter screen (AID 743211). Further: nearly all actives have a fitted effect of over 55% in size. Further: potency means the concentration at half of the fitted maximal effect. The method, boiled down: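 Viability was measured as CellTiter-Glo luminescence (30 min, room temperature) in the same wells as the beta-lactamase readout. GeneBLAzer PPARd UAS-bla HEK293H cells received compound after 5 h plating and were incubated 17 h at 37 C.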
Background: qHTS replaces the single test concentration by a dilution series.

Test [2] addresses Peroxisome proliferator-activated receptor delta (Homo sapiens) (UniProt Q03181). The test is described as follows: qHTS assay to identify small molecule agonists of the peroxisome proliferator-activated receptor delta (PPARd) signaling pathway (AID 743212; calls by dose curve). The method, boiled down:
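Beta-lactamase reporter readout: a ratiometric FRET signal from the LiveBLAzer substrate after 2 h at room temperature. Compound exposure at 37 °C in PPARδ-bla HEK293H cells driven by an upstream activator sequence.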

A short description of test [3]: qHTS assay to identify small molecule antagonists of the peroxisome proliferator-activated receptor delta (PPARd) signaling pathway - cell viability counter screen (AID 743213). Further: nearly all actives have a fitted effect of over 50% in size. Further: potency means the concentration at half of the fitted maximal effect. In outline: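 PPARd-bla HEK293H cells were treated with compounds plus agonist L165041 (300 nM final) for 17 h at 37 C. Viability was then read in the same wells by CellTiter-Glo luminescence after 30 min at room temperature.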

In test [4] the target is Bile acid receptor (Homo sapiens) (UniProt Q96RI1). As to the kind of experiment: qHTS assay to identify small molecule antagonists of the farnesoid-X-receptor (FXR) signaling pathway (AID 743217; active means well fitted inhibition curve with a large enough effect in the signal ratio in the repeat runs, not every such curve was filed as active; the % refers to the signal ratio). In outline:
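Screen of the Tox21 10K library in quantitative HTS format using FXR-UAS-bla HEK 293T reporter cells. Agonist chenodeoxycholic acid, 50 uM final, added with compounds; 16 h incubation at 37 °C; beta-lactamase FRET fluorescence measured.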

The nature of test [5]: qHTS assay to identify small molecule agonists of the farnesoid-X-receptor (FXR) signaling pathway - cell viability counter screen (AID 743218). Further: nearly all actives have a fitted effect of over 45% in size. Further: potency means the concentration at half of the fitted maximal effect. The method, boiled down:
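Viability of FXR-bla HEK 293T cells is measured by ATP-based CellTiter-Glo luminescence following 16 h compound treatment at 37 C and a prior 2 h room-temperature beta-lactamase substrate step.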

Test [6] has as its target Bile acid receptor (Homo sapiens) (UniProt Q96RI1). The test is described as follows: qHTS assay to identify small molecule agonists of the farnesoid-X-receptor (FXR) signaling pathway (AID 743220; active means well fitted activation curve with a large enough effect in the signal ratio in the repeat runs, not every such curve was filed as active; the % refers to the signal ratio). In outline:
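FXR-UAS-bla HEK 293T cells carrying a UAS-driven beta-lactamase reporter were plated for 5 h at 37C/5% CO2, then exposed to DMSO-dissolved Tox21 10K compounds for 16 h at 37C. A LiveBLAzer B/G FRET substrate was loaded for 2 h at room temperature before fluorescence reading.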

The nature of test [7]: qHTS assay to identify small molecule antagonists of the farnesoid-X-receptor (FXR) signaling pathway - cell viability counter screen (AID 743221; active means well fitted cell-killing curve with a large enough effect in the repeat runs, not every such curve was filed as active; further: nearly all actives have a fitted effect of over 50% in size; further: potency means the concentration at half of the fitted maximal effect). In outline: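 Cytotoxicity counter screen run in the FXR-bla reporter wells: HEK 293T cells exposed to compound with 50 uM (final) chenodeoxycholic acid for 16 h, 37 C, then viability measured by CellTiter-Glo luminescence after 30 min, room temperature.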

For test [8], the target named is Vitamin D3 receptor (Homo sapiens) (UniProt P11473). As to the kind of experiment: qHTS assay to identify small molecule agonists of the vitamin D receptor (VDR) signaling pathway (AID 743222; calls by dose curve). The method, boiled down:
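Fluorescence from cleaved LiveBLAzer B/G FRET substrate served as readout. VDR-bla cells had been treated 16 h at 37C with test compounds in DMSO, following a 4 h settling period, and substrate was loaded for 2 h at RT.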

The nature of test [9]: qHTS assay to identify small molecule agonists of the vitamin D receptor (VDR) signaling pathway - cell viability counter screen (AID 743224). Further: nearly all actives have a fitted effect of over 50% in size. Further: potency means the concentration at half of the fitted maximal effect. The method, boiled down:
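Compounds were pin-transferred onto VDR-bla cells plated 4 h earlier; following 16 h incubation at 37C, cell viability was quantified by CellTiter-Glo luminescence after 30 min at room temperature.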

A short description of test [10]: qHTS assay to identify small molecule agonists of the NFkB signaling pathway (AID 1159509; active means well fitted curve in the direction sought with a large enough effect in the signal ratio in the repeat runs, not every such curve was filed as active; the % refers to the signal ratio; further: series mostly up to about 61 µM). In outline:
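Agonist activity was read as beta-lactamase-driven FRET change (460 and 530 nm emission, 405 nm excitation) following 1.5 hr substrate loading at room temperature. Beforehand, ME-180 NFkB-bla reporter cells were treated with compounds for 5 hr at 37 C.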

Test [11] is described as follows: qHTS assay to identify small molecule agonists of the NFkB signaling pathway - cell viability counter screen (AID 1159515; calls by dose curve; further: series mostly up to about 61 µM; nearly all actives have a fitted effect of over 55% in size). In outline: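 Parallel cytotoxicity counter screen in ME-180 cells carrying an NFkB-response-element beta-lactamase reporter, 2,000 cells/well. Compound exposure lasted 5 hr at 37 C, 5% CO2. Cell viability was quantified by CellTiter-Glo luminescence.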

Test [12] is described as follows: qHTS assay to identify small molecule agonists of the endoplasmic reticulum stress response signaling pathway (AID 1159516; active means well fitted activation curve with a large enough effect in the signal ratio in the repeat runs, not every such curve was filed as active; the % refers to the signal ratio). In outline: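 Using a HeLa line with an ESRE-driven beta-lactamase gene, agonist activity was measured by FRET substrate fluorescence (460 and 530 nm emission) after cells were treated with compounds for 5 hr at 37 C and 5% CO2.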
Test [13] is described as follows: qHTS assay to identify small molecule antagonists of the retinoid-related orphan receptor gamma (ROR-gamma) signaling pathway - cell viability counter screen (AID 1159520). Further: nearly all actives have a fitted effect of over 50% in size. In outline: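 Cytotoxicity was read from cellular ATP (CellTiter-Glo luminescence) after 16 hr at 37 C with 1 uM doxycycline induction. The inducer was added 2 hr after compound transfer to Tet-on ROR gamma CHO cells.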

Test [14] can be described thus: qHTS assay to identify small molecule agonists of the AP-1 signaling pathway - cell viability counter screen (AID 1159525; calls by dose curve; further: nearly all actives have a fitted effect of over 55% in size). In outline:
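Intracellular ATP by Cell Titer Glo luminescence (30 min, RT) in the same ME-180 AP-1-bla wells after the 5 h compound exposure at 37 °C. Normalised to tetra n-octyl ammonium bromide and DMSO controls.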

The nature of test [15]: qHTS assay to identify small molecule agonists of the AP-1 signaling pathway (AID 1159526; calls by dose curve).
Test [16] addresses Peroxisome proliferator-activated receptor delta (Homo sapiens) (UniProt Q03181). The test is described as follows: qHTS assay to identify small molecule antagonists of the peroxisome proliferator-activated receptor delta (PPARd) signaling pathway (AID 743215; active means well fitted inhibition curve with a large enough effect in the signal ratio in the repeat runs, not every such curve was filed as active; the % refers to the signal ratio;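 further: cells stimulated with agonist L165041 at 300 nM final during compound exposure; series mostly up to about 62 µM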). In outline:
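Plated HEK293H PPARd-bla cells rested 5 h at 37 C and 5% CO2. Compound, then agonist L165041 at 300 nM final, was added; 17 h at 37 C followed. Substrate loading, 2 h room temperature, fluorescence measured.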

Test [17] addresses Vitamin D3 receptor (Homo sapiens) (UniProt P11473). The test is described as follows: qHTS assay to identify small molecule antagonists of the vitamin D receptor (VDR) signaling pathway (AID 743223; active means well fitted inhibition curve with a large enough effect in the signal ratio in the repeat runs, not every such curve was filed as active; the % refers to the signal ratio). The method, boiled down: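 Antagonist mode: compound added to VDR-bla cells alongside agonist 1alpha,25-dihydroxyvitamin D3 (3 nM final), incubation 16 h at 37C. Read-out is LiveBLAzer FRET fluorescence, 2 h at room temperature.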

Test [18] in a line: qHTS assay to identify small molecule antagonists of the vitamin D receptor (VDR) signaling pathway - cell viability counter screen (AID 743225). Further: nearly all actives have a fitted effect of over 50% in size. The method, boiled down: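 Cytotoxicity counter screen read by CellTiter-Glo luminescence (30 min, room temperature) in the same wells as the VDR-bla antagonist readout. HEK 293T VDR-UAS-bla cells had 16 h at 37C with compound and 3 nM (final) 1-alpha,25-dihydroxyvitamin D3, then 2 h with FRET substrate.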

Test [19] has as its target Nuclear receptor ROR-gamma (Homo sapiens) (UniProt P51449). As to the kind of experiment: qHTS assay to identify small molecule antagonists of the retinoid-related orphan receptor gamma (ROR-gamma) signaling pathway (AID 1159521; further: nearly all actives have a fitted effect of over 50% in size; further: potency means the concentration at half of the fitted maximal effect). In outline:
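Antagonist read-out: drop in luminescence (ONE-Glo) from an RORE-LUC reporter in CHO cells with doxycycline-inducible ROR-gamma; 2 hr compound pretreatment, 1 uM doxycycline, 16 hr incubation at 37 C.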

Chain of Peroxisome proliferator-activated receptor delta (Homo sapiens) (Q03181 whole entry, looked up): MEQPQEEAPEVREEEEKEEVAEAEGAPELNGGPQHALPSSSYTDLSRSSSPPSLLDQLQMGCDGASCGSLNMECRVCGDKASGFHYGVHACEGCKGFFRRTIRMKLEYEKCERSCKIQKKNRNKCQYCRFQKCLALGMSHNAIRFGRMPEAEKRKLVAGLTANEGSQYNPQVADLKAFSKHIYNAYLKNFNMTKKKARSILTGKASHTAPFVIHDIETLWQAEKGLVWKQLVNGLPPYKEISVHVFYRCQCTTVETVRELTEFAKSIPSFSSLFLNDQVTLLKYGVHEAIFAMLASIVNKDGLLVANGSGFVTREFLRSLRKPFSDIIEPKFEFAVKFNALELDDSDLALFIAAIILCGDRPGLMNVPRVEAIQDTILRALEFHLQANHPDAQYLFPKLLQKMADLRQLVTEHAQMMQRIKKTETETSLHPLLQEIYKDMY
Chain of Vitamin D3 receptor (Homo sapiens) (P11473 whole entry, looked up): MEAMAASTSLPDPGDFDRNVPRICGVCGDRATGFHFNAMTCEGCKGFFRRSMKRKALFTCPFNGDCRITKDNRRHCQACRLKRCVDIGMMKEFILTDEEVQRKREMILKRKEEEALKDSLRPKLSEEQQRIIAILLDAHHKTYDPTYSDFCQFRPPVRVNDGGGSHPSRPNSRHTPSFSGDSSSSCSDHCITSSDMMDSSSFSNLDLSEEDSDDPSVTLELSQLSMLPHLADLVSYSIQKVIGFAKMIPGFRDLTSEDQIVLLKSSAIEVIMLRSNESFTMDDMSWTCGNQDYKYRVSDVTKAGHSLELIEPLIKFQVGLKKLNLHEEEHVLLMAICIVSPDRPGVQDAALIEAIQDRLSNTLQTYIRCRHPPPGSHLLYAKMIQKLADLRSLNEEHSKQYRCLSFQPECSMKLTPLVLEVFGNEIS
Chain of Bile acid receptor (Homo sapiens) (Q96RI1 whole entry, looked up): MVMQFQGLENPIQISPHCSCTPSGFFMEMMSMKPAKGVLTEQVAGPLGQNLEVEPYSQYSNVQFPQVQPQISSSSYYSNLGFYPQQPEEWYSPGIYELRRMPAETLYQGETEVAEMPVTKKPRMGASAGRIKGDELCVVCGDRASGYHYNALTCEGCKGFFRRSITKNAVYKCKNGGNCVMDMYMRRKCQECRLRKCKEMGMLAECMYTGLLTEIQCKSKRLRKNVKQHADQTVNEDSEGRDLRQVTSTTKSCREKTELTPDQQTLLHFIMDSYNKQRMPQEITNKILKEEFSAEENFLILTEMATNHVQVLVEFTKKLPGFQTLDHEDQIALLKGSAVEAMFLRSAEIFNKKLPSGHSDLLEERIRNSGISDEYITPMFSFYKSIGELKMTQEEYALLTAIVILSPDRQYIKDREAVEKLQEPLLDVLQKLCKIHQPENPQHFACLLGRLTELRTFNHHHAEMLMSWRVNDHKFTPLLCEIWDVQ

In the case of `CNC(=S)NC`, the Potency entry in test [1], in test [2], in test [3], in test [4], in test [6] and in test [9] was “inactive” throughout. In addition, in test [13], the Potency result was “inactive”. For the same compound, the Potency is 17.4 µM (active) in test [5] and 38.9 µM (active) in test [7]. The outcome in test [8], in test [10], in test [11], in test [12], in test [14] and in test [15] was inactive.
On to `CCC(C(=O)OCCN(CC)CC)c1ccccc1` (centres undefined), for which the Potency result in test [1], in test [2], in test [3], in [16], in test [5] and in test [7] was “inactive” in each case. Besides, the Potency result in test [9], in test [18] and in test [13] was “inactive” in each case. The outcome in [8], in [17], in test [10], in [11], in test [12] and in test [14] was inactive.
For `CCOc1cc(N)c(Cl)cc1C(=O)NCC1CN(Cc2ccc(F)cc2)CCO1` (centres undefined), the Potency result in test [1], in test [2], in test [3], in test [16], in [6] and in test [7] was “inactive” each time. The Potency result in test [9], in test [18] and in [13] was “inactive” throughout. Also, the compound was classed as inactive in test [17], in test [10], in test [11], in [12], in test [14] and in test [15].
In the case of `CCc1nn(CCCN2CCN(c3cccc(Cl)c3)CC2)c(=O)n1CCOc1ccccc1`, the Potency entry in [3], in [16], in [5], in test [7] and in test [9] was “inactive” in each case. Besides, the compound was called inactive in test [10], in test [11], in [12], in test [14] and in test [15]. In [19], the Potency is 18.8 µM (active).
With `CC(C)(C)CC(C)(C)c1ccc(OCCO)cc1`, in [6], the Potency entry is “inactive”. Further, the compound was called inactive in test [17], in test [10], in [11], in test [12], in test [14] and in test [15]. In addition, the Potency in [9] is 38.7 µM (active); in [19], 19.2 µM (active).
`CCCCCCCCCCCC[N+](C)(C)CC(=O)[O-]`: in [1], the Potency was 15.5 µM (active). Also, the Potency entry in test [2], in test [16], in test [4], in [6] and in test [19] was “inactive” throughout. The compound was classed as inactive in test [8], in test [17], in test [10], in test [11], in test [12] and in test [14]. For the same compound, the outcome in test [15] was inactive.
For `C=CC(C)=CCC=C(C)C`, the Potency entry in test [1], in [3], in test [9], in test [18] and in test [13] was “inactive” each time. Moreover, the outcome in test [8], in test [17], in test [10], in [11], in test [12] and in test [14] was inactive. Besides, the result in test [15] was inactive.
Turning to `CN(C)CCOC1=Cc2ccccc2Sc2ccc(Cl)cc21`, the Potency result in test [2], in [6], in test [9] and in test [13] was “inactive” each time. Also, the Potency in test [3] was 26.6 µM (active). Besides, the result in [8], in test [10], in test [11], in test [12] and in [14] was inactive.
For `CC(=O)N(c1onc(C)c1C)S(=O)(=O)c1ccc(N)cc1`, the Potency result in test [1], in [4], in test [5], in [6], in test [7] and in test [9] was “inactive” throughout. Besides, the Potency result in test [18] and in test [13] was “inactive” throughout. For the same compound, the call in test [8], in test [10], in test [11], in test [12], in [14] and in test [15] was inactive.
